CCT chaperon mod: modulators of cytosolic chaperonin (CCT/TRiC) activity; purified chaperonin ATPase assay, HTRF ADP detection, 30 min; activity change, % (no concentration beside the values), hits read low; 360,000 compounds, 0.3% hits; AID 651819; in the data active = activity change below about -30%
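Nucleotide hydrolysis assay: TRiC at 20–40 nM final (set by batch activity) with 10 uM ATP, 30 min at 37 °C, in presence of 76 uM compound. Detection by competitive ADP HTRF, 30 min ambient.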
G9a block: inhibitors of human histone lysine methyltransferase G9a | G9a H3K9 monomethylation, AlphaScreen, 2 h | Potency, µM (top dose mostly 102 µM), without a hit: top-dose activity, negative = inhibition, hits mostly inhibitors | 350,000 compounds, 8.8% hits | AID 504332; note: potency is the fitted concentration of half-maximal effect; nearly all actives have a fitted effect of over 75% in size
Target sequence (Q96KQ7 913-1193 limits assumed): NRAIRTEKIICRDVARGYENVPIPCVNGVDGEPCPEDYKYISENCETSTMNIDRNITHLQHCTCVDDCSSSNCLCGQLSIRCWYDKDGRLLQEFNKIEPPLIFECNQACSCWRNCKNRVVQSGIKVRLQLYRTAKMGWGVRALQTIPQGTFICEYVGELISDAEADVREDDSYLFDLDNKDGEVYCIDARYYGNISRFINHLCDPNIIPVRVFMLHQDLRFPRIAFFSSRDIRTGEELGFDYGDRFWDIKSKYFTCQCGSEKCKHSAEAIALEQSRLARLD
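Readings reflect AlphaScreen signal from monomethyl-H3K9 antibody detection. HMT at 20 nM; substrate b-H3K9 500 nM; cofactor SAM 20 uM; 2 h RT reaction; compounds tested as titrations in qHTS with 15 min preincubation.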
VDR inh: vitamin D3 receptor (human) inhibition | VDR-SRC2-3 peptide fluorescence polarization, 2 h | Potency, µM, inactives show max response, negative = inhibition, hits mostly inhibitors | 400,000 compounds, 0.93% hits | AID 504847; note: potency is the fitted concentration of half-maximal effect
Target sequence (P11473 whole entry, looked up): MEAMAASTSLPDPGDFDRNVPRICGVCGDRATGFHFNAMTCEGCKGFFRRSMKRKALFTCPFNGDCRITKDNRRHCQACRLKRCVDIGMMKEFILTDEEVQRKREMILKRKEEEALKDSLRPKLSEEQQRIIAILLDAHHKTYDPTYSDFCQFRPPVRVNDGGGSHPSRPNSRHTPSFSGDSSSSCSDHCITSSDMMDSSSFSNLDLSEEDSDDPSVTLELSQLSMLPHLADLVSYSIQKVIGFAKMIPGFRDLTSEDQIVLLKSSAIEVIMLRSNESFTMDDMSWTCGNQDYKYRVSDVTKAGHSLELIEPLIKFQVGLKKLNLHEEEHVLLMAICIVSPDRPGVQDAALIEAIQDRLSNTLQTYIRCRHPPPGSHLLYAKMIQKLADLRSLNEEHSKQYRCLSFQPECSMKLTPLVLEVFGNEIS
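Measured by FP: displacement of SRC2-3 coactivator peptide from VDR by library compounds, following a two-hour ambient incubation.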
PLK1 PBD block: blocks phosphopeptide binding to human PLK1 polo-box domain; P53350; Plk1 PBD binding of FITC phosphopeptide, fluorescence polarization; Potency, µM, inactives show max response, negative = inhibition, actives largely listed as inhibitors; 360,000 compounds, 2.8% hits; AID 720504; note: potency is the fitted concentration of half-maximal effect; series mostly up to about 57 µM; nearly all actives have a fitted effect of over 65% in size
MmCpn inh: blocks the Methanococcus maripaludis chaperonin Mm-Cpn; purified Mm-Cpn ATPase, ADP Transcreener TR-FRET; Potency, µM (titrated, usually from 76.9 µM), for the others: top-dose activity, negative = inhibition, usual class: inhibitors; 330,000 compounds, 0.031% hits; AID 504842; note: potency is the fitted concentration of half-maximal effect; nearly all actives have a fitted effect of over 80% in size
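Eu-cryptate anti-ADP/ADP-d2 competition gives a ratio inversely related to ADP. Enzyme at 25 nM was pre-exposed to compound for 10 min, then given 10 uM ATP for 30 min, 37°C throughout.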
Sfp PPTase inh: inhibitors of Bacillus subtilis Sfp phosphopantetheinyl transferase; Q9F4F7; Biochemical Sfp PPTase activity, qHTS; 310,000 compounds, 3.5% hits; Potency, µM, inactives show largest response in the series, negative = inhibition, hits mostly inhibitors;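 note: the enzyme is Sfp with the accession as filed and its product quenches rhodamine fluorescence; potency is the fitted concentration of half-maximal effect; 0% = enzyme reaction without inhibitor and -100% = no enzyme wells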
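With Hepes-Na pH 7.6 buffer containing 10 mM MgCl2, Sfp (15 nM) modified BHQ-2-YbbR (12.5 uM) using rhodamine-CoA (5 uM). Two reads 30 minutes apart at 525/598 nm yielded each well's rate.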
Starred values were filed as active, the others as inactive; ? = inconclusive; / = no result shown; [ ] = remark or other dose. Only some compounds are listed: those with a hit (about 10% of all), similar ones and a draw of the others. Unless noted, calls come from the whole dose curve; as a rule, active = well fitted curve in the direction sought with a large enough effect; inconclusive = small, poorly fitted or top-dose-only effect, or another doubt; inactive = no such curve, though single readings can be large; an effect the other way counts as inactive or inconclusive. Unless noted, % is set by controls: 0 for no effect and ±100 for the full control effect.

SMILES	CCT chaperon mod	G9a block	VDR inh	PLK1 PBD block	MmCpn inh	Sfp PPTase inh
COc1ccccc1NC(=O)C1=C(C)Nc2nc(SCc3ccccc3Cl)nn2C1c1cccnc1 (stereo unspecified)	/	23%[59 µM]	-13%	/	/	/
Cc1cccc(OCC(=O)Nc2ccc3c(c2)nc(CN2CCCCC2)n3C)c1	0	32µM*	12%	-29%	-1%	-1%
CCOc1ccc(C(=O)Nc2ccccc2C(=O)O)cc1	-2	-44%	?	27µM*	2%	21%
Cn1cc(O)nc1NC(=O)Nc1cccc(Cl)c1	/	-34%[2.33 µM]	-6%	/	/	3%
CC1=C(/C=N/Nc2ccc([N+](=O)[O-])cc2[N+](=O)[O-])C(C)(C)CCC1	-1	20µM*	-9%	-3%	0%	-5%
COc1cccc(C(=O)N(C)c2nnc(-c3ccncc3)s2)c1	-2	79µM*	-9%	-3%	1%	5%
CCc1nnc(NC(=O)C2CCCN(C(=O)c3ccoc3)C2)s1 (stereo unspecified)	/	/	-20%	/	/	/
CCOC(=O)c1nnc(-c2ccccc2)nc1Sc1c(Cl)cccc1Cl	0	40µM*	-9%	-21%	-1%	-7%
CC(C)CO/N=C1/[C@H]2O[C@@H]2[C@@H](O)[C@H]2[C@H]1CCn1c(=O)n(-c3ccccc3)c(=O)n12	/	/	/	/	/	21%
O=C(Nc1ccc(C(=O)OCc2cc(=O)n3nc(C4CC4)sc3n2)cc1)c1cccc(F)c1	/	37%[59 µM]	12%	/	/	/
O=C(O)CSc1nnc(Cc2ccccc2)n1-c1ccccc1	-2	11µM*	6%	-9%	1%	14%
Cc1ccc2oc(C(=O)N3CCN(c4cccc(C)n4)CC3)c(C)c2c1	-1	16%[0.501 µM]	?	27µM*	-3%	-9%
CC1=C(C(=O)Nc2ccc(F)cc2F)C2(CCN(C(C)C)CC2)OC1=O	/	6%[59 µM]	5%	/	/	/
Cc1c(C)c2c(OCC(=O)NCC(=O)NCC(=O)O)cc3c(c2oc1=O)CCC(C)(C)O3	-1	18%	?	12µM*	-9%	15%
Cc1noc(C)c1-c1ccc2ncnc(NC(C)c3ccccc3)c2c1 (stereo unspecified)	/	/	/	/	/	-19%
Cc1sc(N/N=C/c2cccnc2)nc1-c1ccccc1	0	/	-7%	-10%	2%	-99%
CCOC(=O)c1c(NC(=S)Nc2ccccc2)sc2c1CCN(CC)C2	1	35µM*	1%	?	-3%	?
CCOC(=O)N1CCN(S(=O)(=O)c2ccc(C(=O)Nc3sc4c(c3C(N)=O)CCN(CC)C4)cc2)CC1	-4	50µM*	46%	-14%	-7%	-6%
COc1ccc(N2CCN(CC(=O)Nc3ccc(C)c(C)c3)CC2)cc1	1	?	5%	-3%	1%	6%
COC(=O)c1ccc(N2C(=O)CC(N(C)CCc3ccc(OC)c(OC)c3)C2=O)cc1 (stereo unspecified)	2	35µM*	1%	-3%	0%	-14%
CCCCCCCCCCCCC/C=C/[C@@H](O)[C@H](CO)NC(=O)CCCCCCC	/	20%[59 µM]	7%	/	/	35%
O=c1c(N2CCOCC2)coc2ccccc12	-1	3.5µM*	-4%	0%	-2%	-3%
Cc1cccc(C)c1-n1ncc(C(=O)N2CCN(c3ccccc3)CC2)c1C1CCN(C(=O)OC(C)(C)C)CC1	/	-36%[59 µM]	16%	/	/	/
COc1cc(C)cc(C(=O)C=Cc2ccccc2)c1O	-3	/	?	?	/	/
O=C(N/N=C/c1ccc(O)c(O)c1)c1ccc(CSc2cccc3cccnc23)cc1	-3	35µM*	3%	-5%	-1%	-11%
SMILES	CCT chaperon mod	G9a block	VDR inh	PLK1 PBD block	MmCpn inh	Sfp PPTase inh
COc1cc(CNn2cn[nH]c2=S)cc(Cl)c1OCc1ccccc1	-3	10µM*	-2%	-9%	0%	8%
C=C1CCN(C(CC(C)C)C(=O)NCc2ccc(Cl)cc2)S(=O)(=O)c2ccccc21 (stereo unspecified)	/	/	2%	/	/	9%
COc1ccccc1N1CCN(/N=C\c2sccc2C)CC1	0	16µM*	6%	4%	1%	12%
Cc1ccc(CCNS(=O)(=O)c2ccc3c(c2)C(C(C)C)C(=O)N3)cc1 (stereo unspecified)	/	-1%[59 µM]	1%	/	/	/
Cc1nc(-c2cccc(F)c2)sc1CCNC(=O)Cc1ccc(F)cc1	/	33%[59 µM]	-4%	/	/	/
Cc1[nH]c2ccccc2c1C(c1ccccn1)c1c(C)[nH]c2ccccc12	-2	28µM*	14%	?	-3%	40µM*
CNC(=S)N(CCc1c(C)[nH]c2ccc(C)cc12)Cc1ccco1	-2	45µM*	-11%	-6%	-3%	-5%
c1ccc(CCSc2nccn2-c2ccccc2)cc1	2	45µM*	-7%	-8%	1%	3%
CCNc1ncc2nc(-c3cccc(C#N)c3)c(=O)n(CCC#N)c2n1	/	3%[0.501 µM]	5%	/	/	4%
COCCCN(CC(=O)O)S(=O)(=O)c1cccc(Cl)c1	-4	50µM*	0%	3%	0%	29%
Cc1cccc(NC(=S)NNC(=O)CCn2nc(C)c([N+](=O)[O-])c2C)c1	-17	?	6%	?	0%	-3%
CCOc1ccccc1C(=O)Nc1cccc2ccc(C)nc12	/	-5%[59 µM]	11%	/	/	/
O=C1NC(=O)/C(=C\c2ccc(Br)o2)S1	3	45µM*	-15%	-22%	1%	?
Cc1ccc(C(=O)OCC(=O)Nc2ccccc2)cc1NC(=O)c1ccco1	0	8%[59 µM]	5%	-4%	1%	10%
CCn1c(SCC(N)=O)nnc1-c1cc2c(C)nn(-c3ccccc3)c2s1	0	45µM*	-19%	-1%	-2%	15%
COc1ccc(N(C(=O)c2snc(C(N)=O)c2N)C(C(=O)NC2CCCC2)c2ccco2)cc1 (stereo unspecified)	-5	-9%	-4%	1%	-8%	6%
O=C(O)CCC/C=C\C/C=C\C=C\[C@@H](O)C/C=C\CCCCCO	/	/	11%	/	/	5%
CC(OC(=O)CNC(=O)c1ccco1)C(=O)N(C)c1ccccc1 (stereo unspecified)	1	-32%	-15%	27µM*	1%	22%
C[C@H]1CC[C@H]2C(=O)N3[C@H](c4ccc(Br)cc4)[C@@H](C)CC[C@H]3C(=O)N2[C@@H]1c1ccc(Br)cc1	/	/	/	/	/	18%
O=C1C(Br)=C(c2ccccc2)C(c2ccccc2)=C1c1ccccc1	-2	/	?	2.7µM*	/	/
Cc1ccc(OCC(=O)Nc2ccc3oc(=O)ccc3c2)cc1	2	-2%	12%	-6%	0%	-8%
